The source of these data is PubChem BioAssay.

Records with an inconclusive call do not appear. Activity calls are given as the source filed them.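 Rule for the calls, unless noted: active = viability loss from added drug above about 55%, and viability with drug at most 40%, in both replicates (limit read from the data, passing the limit was not always enough); inconclusive = both conditions met in only one replicate; inactive = neither replicate meets both conditions.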

Assay [1] in a line: Her2 expression decrease, cell viability multiplex – SKBR3 breast tumor cells, AlphaScreen, ATP viability, primary screen (AID 461;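 active = Her2 level under about 52% in both replicate screens, with viability over 70% of control, limit read from the data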;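 for Her2 level: lower value means less Her2 protein in the cells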;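 for viability: percent of carrier control wells set as 100% viability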). Conditions: SKBR3 Her2 protein level, 18-24 h, measured here: SKBR3 viability, ATP luminescence, at 10 µM. For orientation: Bead proximity is the source of the signal in Alpha formats.
For assay [2], the target named is Receptor tyrosine-protein kinase erbB-2 (Homo sapiens) (UniProt P04626). Described as above. Conditions: 18-24 h, at 10 µM, stronger effect = lower value.
Receptor tyrosine-protein kinase erbB-2 (Homo sapiens), sequence (P04626 whole entry, looked up): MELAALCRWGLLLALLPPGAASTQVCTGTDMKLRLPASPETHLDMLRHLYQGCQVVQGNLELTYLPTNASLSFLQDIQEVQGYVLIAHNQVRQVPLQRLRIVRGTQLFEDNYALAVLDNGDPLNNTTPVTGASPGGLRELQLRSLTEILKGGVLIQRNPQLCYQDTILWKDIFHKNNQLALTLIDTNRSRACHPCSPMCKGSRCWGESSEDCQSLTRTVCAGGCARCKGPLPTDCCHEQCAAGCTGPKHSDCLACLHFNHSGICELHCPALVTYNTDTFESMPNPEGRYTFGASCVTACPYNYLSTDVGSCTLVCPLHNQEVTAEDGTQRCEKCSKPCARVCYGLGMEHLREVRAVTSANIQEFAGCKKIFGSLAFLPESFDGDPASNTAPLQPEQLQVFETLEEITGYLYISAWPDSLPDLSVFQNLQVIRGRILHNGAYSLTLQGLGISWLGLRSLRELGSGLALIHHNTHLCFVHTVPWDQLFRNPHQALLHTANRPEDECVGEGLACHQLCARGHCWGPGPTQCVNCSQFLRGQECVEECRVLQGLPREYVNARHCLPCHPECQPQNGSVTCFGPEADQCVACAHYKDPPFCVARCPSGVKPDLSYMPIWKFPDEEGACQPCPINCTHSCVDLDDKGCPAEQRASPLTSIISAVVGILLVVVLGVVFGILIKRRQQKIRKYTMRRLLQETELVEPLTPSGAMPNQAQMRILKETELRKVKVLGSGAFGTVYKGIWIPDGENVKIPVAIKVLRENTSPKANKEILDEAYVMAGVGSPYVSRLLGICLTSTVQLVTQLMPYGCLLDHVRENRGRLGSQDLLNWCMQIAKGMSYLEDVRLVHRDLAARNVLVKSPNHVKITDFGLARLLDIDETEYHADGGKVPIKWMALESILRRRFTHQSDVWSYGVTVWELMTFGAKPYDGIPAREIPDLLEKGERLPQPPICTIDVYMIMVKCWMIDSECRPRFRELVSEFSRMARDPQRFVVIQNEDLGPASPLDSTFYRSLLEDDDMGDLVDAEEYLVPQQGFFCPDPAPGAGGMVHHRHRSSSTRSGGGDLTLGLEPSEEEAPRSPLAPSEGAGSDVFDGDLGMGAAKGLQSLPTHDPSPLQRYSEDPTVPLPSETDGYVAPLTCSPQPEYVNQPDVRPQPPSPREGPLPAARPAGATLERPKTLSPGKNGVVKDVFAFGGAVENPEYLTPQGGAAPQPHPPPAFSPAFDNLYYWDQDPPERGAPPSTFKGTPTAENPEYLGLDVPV
Assay [3] in a line: reduced viability of SK-BR-3 breast cancer cells – cell-based, 24 h, human, pilot screen (AID 572;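 active = viability at or below 10% of carrier control in both of two separate runs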;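 note: compound exposure lasted between 18 and 24 h rather than exactly 24 h; 100% = carrier-treated control wells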). Conditions: SK-BR-3 viability, CellTiter-Glo luminescence, at 10 µM, stronger effect = lower value. For orientation: ATP-based viability assays read luminescence as a measure of living cells.
Assay [4] in a line: HUVEC growth inhibition – cell-based, human, primary screen (AID 575;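 active = viability at or below 30% in both replicate assays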;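 note: 100% = median of untreated cell wells with 0.1% DMSO on each plate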). Conditions: HUVEC proliferation, CellTiter-Glo luminescence, 72 h; at 10 µM; stronger effect = lower value.
Assay [5] can be described thus: H69AR cell proliferation blockers – human, duplicate replicates, primary screen (AID 580;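 active = viability at or under a set limit in both replicates, limit being median viability minus 3 SD, cut at about 48% in these data, passing the limit was not always enough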;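 note: 100% = mean luminescence of untreated wells and 0% = no signal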). Conditions: H69AR lung tumor cells viability, ATP luminescence, 72 h; at 10 µM; stronger effect = lower value.
A short description of assay [6]: MRP1 drug-resistance reversers in H69AR cells – cell-based, doxorubicin co-treatment, pilot screen (AID 601). Conditions: CellTiter-Glo, 72 h, at 10 µM; for differential viability (reversal): stronger effect = higher value.
Assay [7] can be described thus: yeast transport mutant growth inhibition pilot in 384-well plates, post-Golgi transport modulator project (AID 636; in the data active = inhibition above about 31%). Conditions: absorbance 615 nm, about 18 h, stronger effect = higher value.
Assay [8] in a line: growth suppression of yeast trafficking mutant, preliminary HTS, modulators of trafficking downstream of Golgi apparatus project, 1536-format plate, OD 615 nm (AID 637; in the data active = inhibition above about 30%). Conditions: yeast transport mutant growth, absorbance 615 nm, 18 h; stronger effect = higher value.
A short description of assay [9]: S. cerevisiae growth inhibition in permissive medium (OD615), pilot counter-assay for S. cerevisiae lifespan shortening project, permissive growth control (AID 705;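 active = growth inhibition above 25% in both replicates, a cutoff set 3 SD above the mean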). Conditions: OD615, 24 h, at 10 µM, stronger effect = higher value.
A short description of assay [10]: S. cerevisiae growth inhibition in restrictive medium, OD615, pilot screen, restrictive growth control, yeast lifespan reduction project (AID 706;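 active = growth inhibition above a set limit, 3 SD over mean compound inhibition, in both replicates, cut at about 43% in these data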;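 note: modified DeaD lifespan yeast strain shifted to restrictive glucose medium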). Conditions: OD615, 48 h, at 10 µM, stronger effect = higher value.
Assay [11] in a line: doxorubicin toxicity protection in MRP-1 cells – H69AR cells, CellTiter-Glo, duplicate, MRP-1 activator project, pilot screen (AID 807;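 active = viability increase at or above a cutoff of the median across tested compounds plus 3 SD, cut at about 8.5% in these data, passing the limit was not always enough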;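 note: compound pretreatment 18-22 h then 72 h combined with doxorubicin; 0% = doxorubicin alone and 100% = vehicle without doxorubicin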). Conditions: H69AR viability with doxorubicin, CellTiter-Glo luminescence; at 10 µM; stronger effect = higher value.
The nature of assay [12]: viability of HCT116 without oncogenic beta-catenin – human colon tumor cells, pilot screen (AID 823;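 active = cell viability at or below a set limit in both duplicate runs, the limit being the all-compound median minus 4 SD, cut at about 23% in these data, passing the limit was not always enough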;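 note: 0% = wells killed by 20 µM Hyamine and 100% = untreated DMSO cell wells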). Conditions: HCT116 beta-catenin knockout viability, CellTiter-Glo, 60 h; at 10 µM; stronger effect = lower value.
Assay [13] in a line: viability of PTEN-null HCT116 cells – cell-based, HCT116 clonal line, CellTiter-Glo, pilot screen (AID 824;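 active = viability at or below 27.92% in each of two runs, the all-compound median minus 4 SD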;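 note: 0% = 20 µM Hyamine control and 100% = vehicle cell control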). Conditions: HCT116 PTEN-deleted viability, 60 h, at 10 µM, stronger effect = lower value.
The nature of assay [14]: RAM pathway blockade in budding yeast – dse1pr::URA3 reporter, 5-FOA selection, pilot screen (AID 869;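 active = inhibition over a set limit, the all-compound mean plus 3 SD, in both replicate runs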;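 note: 0% = DMSO wells with no growth and 100% = 10 µM 1-NA-PP1 with full growth; RAM network block rescues cells from 5-FOA so hits raise OD615 growth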). Conditions: S. cerevisiae dse1pr::URA3 5-FOA growth, OD615, 2 d; at 10 µM; stronger effect = higher value; strain carries analog-sensitive mutant Cbk1 kinase.
A short description of assay [15]: RAM signaling pathway blockade in yeast – S. cerevisiae, Pdr1DBD-CYC8 efflux-inhibited sensitized strain, primary screen (AID 1298;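 active = RAM network inhibition above 8.4% in each of two replicates, 3 SD over the compound average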;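 note: 0% = DMSO untreated cells without growth and 100% = 10 µM 1-NA-PP1 full growth; higher means more yeast growth rescued from 5-FOA killing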). Conditions: S. cerevisiae cbk1-as DSE1-URA3 strain, 5-FOA growth OD615, 2 d; at 50 µM; stronger effect = higher value.
The mark [16] stands for this setting: H69AR cells + 2 uM doxorubicin, measured here: viability with 2 uM doxorubicin, stronger effect = lower value.
[17] abbreviates: H69AR cells, compound alone cytotoxicity.

The viability is a read-out of living cells in per cent, often relative to untreated cells. For orientation: inhibition means the relative decrease from the control value, in per cent. With `CCC1CCCCN1CCNS(=O)(=O)c1ccc2c(c1)oc(=O)n2C` (stereo not given), the viability in assay [1] was 91.5%; in [3], 91.5% (inactive); in [4], 79.8% (inactive); in assay [5], 85.2% (inactive); in [6] (setting [16]), 85.1%; in assay [6] (setting [17]), 85.2%. Also, the viability was 97.9% (inactive) in assay [12] and 95.1% (inactive) in assay [13]. Besides, the Her2 level in assay [2] was 84.5% (inactive). Moreover, the differential viability (reversal) in assay [6] (H69AR cells + 2 uM doxorubicin) was 0.025% (inactive). Also, the inhibition was -1.28% (inactive) in assay [7], 0.67% (inactive) in assay [8] and 2.01% (inactive) in assay [14]. The growth inhibition in assay [9] was -0.855% (inactive); in assay [10], -5.11% (inactive). The viability increase in assay [11] was -2.8% (inactive). Further, the RAM network inhibition in assay [15] was -1.43% (inactive).
Regarding `COc1ccccc1S(=O)(=O)Cc1ccc(C(=O)N2CCN(c3ccc(C)cc3)C(C)C2)o1` (stereo not given), the viability in [1] was 82.5%; in assay [3], 82.5% (inactive); in assay [4], 52.4% (inactive); in assay [5], 7.92% (active); in [6] (setting [16]), 56.3%; in assay [6] (setting [17]) it was 7.92%. The viability is 43.2% (inactive) in [12] and 36.8% (inactive) in assay [13]. In addition, the Her2 level in assay [2] was 64.5% (inactive). Besides, the differential viability (reversal) in assay [6] (H69AR cells + 2 uM doxorubicin) was -48.4% (inactive). The inhibition in assay [7] was -1.07% (inactive); in assay [8], 1.64% (inactive); in [14], 0.41% (inactive). Besides, the results for the growth inhibition in assay [9] and in [10] were 4.27% (inactive) and -15.2% (inactive), respectively. In assay [11], the viability increase was -6.26% (inactive). Further, in [15], the RAM network inhibition is 5.28% (inactive).
On to `CCOc1ccc(N(CC(=O)Nc2ccc(F)c(F)c2)S(=O)(=O)c2c(C)noc2C)cc1`, for which the viability is 83.5% in assay [1]; 83.5% (inactive) in assay [3]; 54% (inactive) in assay [4]; 65.8% (inactive) in assay [5]; 64.3% in assay [6] (setting [16]); 65.8% in [6] (setting [17]). Further, the figures for the viability in assay [12] and in [13] were 93% (inactive) and 88.7% (inactive), respectively. The Her2 level in assay [2] is 80% (inactive). The differential viability (reversal) in assay [6] (H69AR cells + 2 uM doxorubicin) is 1.49% (inactive). In addition, the inhibition in assay [7] is -4.4% (inactive); in assay [8], -1.31% (inactive); in [14], 2.33% (inactive). For the same compound, the growth inhibition was -11.3% (inactive) in [9] and -9.45% (inactive) in assay [10]. Besides, the viability increase in assay [11] was -3.6% (inactive). Also, the RAM network inhibition in [15] was 4.77% (inactive).
Turning to `Cc1ccccc1CSc1nnc(C)c(=O)[nH]1`, the viability in assay [1] was 90%; in assay [3], 90% (inactive); in assay [4] it was 104% (inactive); in assay [5], 97.2% (inactive); in assay [6] (setting [16]) it was 92.5%; in assay [6] (setting [17]), 97.2%. The viability is 98.8% (inactive) in assay [12] and 99% (inactive) in assay [13]. Besides, the Her2 level in assay [2] was 106% (inactive). Also, the differential viability (reversal) in assay [6] (H69AR cells + 2 uM doxorubicin) was 4.72% (inactive). In addition, the inhibition is -3.2% (inactive) in [7], -0.17% (inactive) in assay [8] and 0.815% (inactive) in assay [14]. Moreover, the growth inhibition in assay [9] is -7.61% (inactive); in [10] it was -2.98% (inactive). Moreover, the viability increase in assay [11] was -1.7% (inactive). Besides, the RAM network inhibition in assay [15] was 1.17% (inactive).
Take `O=C(CSc1ccc2nnc(-c3ccccc3)n2n1)N1CCN(c2ccccc2)CC1`: the viability was 93.5% in [1]; 93.5% (inactive) in assay [3]; 77.9% (inactive) in assay [4]; 83.8% (inactive) in assay [5]; 93.4% in assay [6] (setting [16]); 83.8% in assay [6] (setting [17]). The results for the viability in assay [12] and in assay [13] were 101% (inactive) and 93.8% (inactive), respectively. The Her2 level in [2] was 114% (inactive). Besides, the differential viability (reversal) in assay [6] (H69AR cells + 2 uM doxorubicin) was -9.57% (inactive). Besides, the inhibition is -0.13% (inactive) in [7], 7.67% (inactive) in assay [8] and 0.38% (inactive) in assay [14]. Moreover, the growth inhibition is -0.235% (inactive) in assay [9] and 8.33% (inactive) in assay [10]. The viability increase in assay [11] was -3.49% (inactive). For the same compound, in assay [15], the RAM network inhibition was 0.93% (inactive).
